Screening data from PubChem BioAssay.
Pf Dd2 inh – blocks in vitro growth of P. falciparum Dd2. 4.3% of 120,000 active. P. falciparum Dd2 growth, SYBR Green, 72 h. Potency, µM (series often up to 28.9 µM), without a hit: top-dose activity, negative = inhibition, most hits filed as inhibitors; active = well fitted inhibition curve with a large enough effect;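 also: plate controls were DMSO vehicle for no effect and reference drug for full effect; nearly all actives have a fitted effect of over 65% in size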
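Readout: SYBR Green fluorescence, 485 nm excitation, 535 nm emission, after ~16 h lysis at 37C. Before that, Dd2-infected red cells (2.5% hematocrit) grew 72 h with compound, 29 uM top final concentration.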
* marks the source's active call; other numbers are inactive results; i = inactive; [ ] = another dose, or the depositor's remark. This excerpt belongs to a sample that is enriched for hits. Potency is read from the fitted curve at half-maximal effect.

SMILES | Pf Dd2 inh
O=C(CC1=C2CCCCC2N(Cc2ccc(F)cc2)C1=O)NC1CC1 (stereo not given) | -22%
COC1CCC12CCN(C(=O)c1cccc(C)c1)CC2 (stereo not given) | 0%
Cc1nc2c(c(-c3ccc(Cl)cc3)n1)CCN(C(=O)c1ccc(Cl)nc1)CC2 | -21%
O=S(=O)(c1ccccc1)c1nc(-c2cccs2)oc1N1CCCCC1 | 14%
Cc1cccc(C)c1Nc1c(-c2cccs2)nc2ncccn12 | -13%
O=C1CC(c2ccccc2)N(C(=O)c2cccs2)CCCCCCN1 (stereo not given) | -27%
CCc1ccc(CNC(=O)c2ccc(CSc3nc4ccncc4n3Cc3ccc(OC)cc3)cc2)cc1 | 13µM*
CNS(=O)(=O)c1ccc(CN2CCC3(CCNCC3)C2)cc1 | -3%
CCOC(=O)c1cccc(NC(=O)CCn2c(-c3ccc(F)cc3)cc(C(=O)OCC)c2C)c1 | 0.1µM*
O=C1N(CCCCOc2ccccc2)c2ccccc2NC12CCNCC2 | 7.9µM*
COc1ccc(Cl)cc1-c1ccc2c(c1)C(=O)N1CCN(C(=O)c3ccccc3)C[C@@H]1C(=O)N2 | i
CCC1=C(C(=O)OC)C(c2ccccc2)N2C(CC(=O)NCc3cccc(F)c3)=CSC2=N1 (stereo not given) | 4µM*
O=C(C1CC1)N1CC(Oc2ccccc2-c2nc(-c3cnccn3)no2)C1 | 7.9µM*
CC(=O)NC1(C)CN(Cc2ccc(-c3ccc(Oc4ccccc4)cc3)s2)C1 | 4µM*
O=C(NCC1CCN(c2cc(-c3ccccc3)[nH]n2)CC1)c1ccc[nH]c1=O | -28%
O=C(c1ccc2c(c1)OCO2)N1CCCC(n2cc(-c3nc(-c4ccccc4)no3)nn2)C1 (stereo not given) | i
N#Cc1ccccc1CN1CCCCCCNC(=O)[C@@H]2C[C@@H](C(=O)N3CCc4ccccc4C3)C[C@@H]21 | 3.2µM*
COc1ccc(S(=O)(=O)NC[C@H]2COCc3nc4c(C)cccc4n32)cc1 | -16%[44.1 µM]
Cc1cccc(-c2nc3cnccn3c2NCCC(=O)N(C)C)c1 | 9%
O=C(OCc1ccccc1)N1CCCN(c2cc(C3CC(O)C3)ncn2)CC1 (stereo not given) | -13%
O=S(=O)(NCC1(COc2cnccn2)C[C@@H](O)[C@@H](O)C1)c1ccc(Cl)cc1 (stereo not given in full) | -28%
Cc1ccc(-c2nnc(Nc3ccc(S(N)(=O)=O)cc3)c3ccccc23)cc1S(=O)(=O)N1CCCCC1 | 19%
Cc1cccc(C(=O)Nc2ccc(-c3nnc4n3CCCC4)cc2)c1 | -10%
CC(=O)N1CC2(CCCN2Cc2cccc(C(N)=O)c2)Cc2ccccc21 (stereo not given) | -5%
Cc1cnc(C(=O)N2CCCCCC2CN2CCCC2)cn1 (stereo not given) | -17%
SMILES | Pf Dd2 inh
CCCN(C(=O)CCn1cnc2onc(-c3ccc(F)cc3)c2c1=O)c1ccccc1C | 19%
Cc1cc(-c2ccc(C)c(S(=O)(=O)N3CCCC(C)C3)c2)on1 (stereo not given) | 28%
Cc1cc(C(=O)N2CCOCC2)c2c(C3CCCN3)noc2n1 (stereo not given) | 9%
COc1ccc(C(=O)N[C@@H]2CCC[C@@H]2C(=O)N2CCN(c3cc(C)ccc3C)CC2)cc1 | 5µM*
Cc1ccc(C)c(NC(=O)c2cnn(-c3ccc(F)cc3F)c2C2CCNCC2)c1 | 39%
CN(C)C1CNC1 | -10%[115 µM]
CCC(C)S(=O)(=O)c1oc(-c2cccs2)nc1S(=O)(=O)c1ccccc1 (stereo not given) | 13µM*
O=C(N[C@@H]1CCC[C@@H]1C(=O)NCC1CCCCC1)c1ccncc1 | -6%
CCN1C(=O)c2ccccc2Sc2ccc(NC(=O)Nc3cc(C)cc(C)c3)cc21 | -11%
CC1=C(c2ccc(Cl)cc2)S(=O)(=O)N=C1N1CCN(c2cccc(C)c2C)CC1 | -14%
COc1ccc(-c2[nH]ncc2CN)cc1 | -3%
O=C1CN(C(=O)c2ccc(S(=O)(=O)N3CCCC3)cc2)C(c2ccccc2)c2cc(F)ccc2N1 (stereo not given) | -3%
COc1cc(F)c(CN2CC[C@@](O)(C3CC3)[C@H](C)C2)cc1OC | i
c1ccc(O[C@H]2COCCN(c3nc4ccccc4s3)C2)cc1 | -4%[44.1 µM]
O=C(CSc1c2c(nc3cc(Cl)ccc13)CCCC2)N1CCN(c2ccccc2)CC1 | 11µM*
COc1ccc(-c2cc(C(=O)NCC(C)C)c3c(C4CCCN4)nn(C)c3n2)cc1 (stereo not given) | 4µM*
CCC(=O)Nc1ccc(C2(C(=O)N3CCN(c4ccccc4)CC3)CCC2)cc1 | -20%
CC1CN(c2ccccc2C#N)C(=O)CN1C(=O)c1ccc2c(c1)OCCO2 (stereo not given) | 2%
COc1cccc([C@@H]2CCN(Cc3cn[nH]c3C(=O)O)C[C@H]2O)c1 | -3%
Cc1cccc(N2CCN(C(=O)c3cnn(-c4cccc(Cl)c4C)c3C3CCNCC3)CC2)c1C | 11µM*
CC1(C(=O)O)CCN(S(=O)(=O)c2ccccc2)CC1 | -24%[44.1 µM]
CCOC(=O)C1CCN(c2c(C(=O)c3ccc(OCC)cc3)cnc3ccc(OC)cc23)CC1 | 10µM*
O=C(C1CCCO1)N1CCc2[nH]nc(C(c3ccccc3)c3ccccc3)c2C1 (stereo not given) | -22%
N#CCn1nc2n(c1=O)CCN(S(=O)(=O)c1ccc3c(c1)OCCO3)CC2 | -9%
COc1ccc(CN(C(=O)c2ccco2)c2ccc(CC(=O)NC(C)C)cc2)cc1 | i
SMILES | Pf Dd2 inh
CC(C)(O)C#Cc1ccc(CN2CC[C@@H](c3ccc(F)cc3)[C@H](O)C2)s1 | i
CC(C)(N)CN1CCOCC1 | 1%[115 µM]
Cc1ccc(S(=O)(=O)N2CCCC(Cn3c(C)nc4cccnc43)C2)cc1 (stereo not given) | -6%
Cn1cc(-c2cc(=O)c3ccnc(NCc4ccc(F)cc4)c3o2)cn1 | -21%[44.1 µM]
Cc1nc(C(=O)N2CCCC(Cn3cc(-c4ccsc4)nn3)C2)cs1 (stereo not given) | -16%
Cc1noc(C)c1C(=O)N1Cc2ccccc2CC2(CCCCN2C)C1 (stereo not given) | -24%
N#Cc1cc2c(=O)n3ccccc3nc2n(-c2nnc(SCc3ccccc3)s2)c1=O | i
CCC(=O)N1CCC(=O)N(CC)C2(CCOCC2)C1 | 10%
Cc1ccccc1-n1nc(C)c2c1NC(=O)CSC2c1ccc(Cl)cc1 (stereo not given) | 2%
O=c1ccc(-c2cc(-c3cccc4cn[nH]c34)cn3cncc23)c[nH]1 | i
Cc1cccc(-c2noc([C@@H]3C[C@@H](O)CN3Cc3ccccn3)n2)c1 | i
O=C(Nc1ccc(C(F)(F)F)cc1)N1CCC2(CC1)C(=O)NCN2Cc1ccc(Cl)cc1 | -5%
CC(=O)c1ccc(NC(=O)c2cc(C)nn2-c2ccccc2)cc1 | i
CC(=O)N1CC2(Cc3ccccc31)CN(C(=O)N(C)C)C2 | 10%[44.1 µM]
COc1ccccc1NC(=O)Cn1cnc2c(nc3n2CCCCC3)c1=O | 29%
COc1ccc(CCC(=O)NC2CCN(C(=O)c3cc4c(=O)[nH]c(C)cn4n3)CC2)cc1 | i
